The text below walks through data of PubChem BioAssay (NCATS).

Results filed as inconclusive are left out. The source made the active and inactive calls. Calls come from the whole dose curve; as a rule, active = well fitted cell-killing curve with a large enough effect; inconclusive = small, poorly fitted or top-dose-only effect, or effect the other way; inactive = no such curve, though single readings can be large or run the other way.
Potency is the fitted concentration of half-maximal effect.

A short description of the experiment: Quantitative High-Throughput drug screen in 47 multiple myeloma cell lines against the NCATS MIPE library collection: KMS28BM_JCRB cell viability assay (AID 1919874). Note: nearly all actives have a fitted effect of over 35% in size. The conditions noted are these: CellTiter-Glo ATP, 48 h; series mostly up to 45.8 µM; viability, % of control: at the top concentration. From the text: PI: Beverly A. Mock Ph.D.
Laboratory of Cancer Biology and Genetics,
Center for Cancer Research, National Cancer Institute,
National Institute of Health, Bethesda, Maryland
Drug resistance and disease progression are common in multiple myeloma (MM) patients, underscoring the need for new therapeutic combinations. […] We hypothesized that effective combinations would reduce MYC expression and enhance p16 activity. […] These preclinical data identify potentially useful drug combinations for evaluation in drug-resistant MM and reveal potential mechanisms of combined drug sensitivity.
Described herein is the primary MIPE qHTS used to cherrypick compounds. Validated compounds were then further tested for potential synergistic activiy.
[1] Peat TJ, Gaikwad SM, Dubois W, Gyabaah-Kessie N, Zhang S, Gorjifard S, Phyo Z, Andres M, Hughitt VK, Simpson RM, Miller MA, Girvin AT, Taylor A, Williams D, D'Antonio N, Zhang Y, Rajagopalan A, Flietner E, Wilson K, Zhang X, Shinn P, Klumpp-Thomas C, McKnight C, Itkin Z, Chen L, Kazandijian D, Zhang J, Michalowski AM, Simmons JK, Keats J, Thomas CJ, Mock BA. Drug combinations identified by high-throughput screening promote cell cycle transition and upregulate Smad pathways in myeloma. Cancer Lett. 2023 Aug 1;568:216284. doi: 10.1016/j.canlet.2023.216284. Epub 2023 Jun 24. PMID: 37356470; PMCID: PMC10408729.
SEQUENCE No. (e.g., 1, 2, 3, etc.); […] (e.g., Cells, Incubation, Reagent, etc.); VALUE and DESCRIPTION.
1; Cells; 5 uL; white, solid bottom 1536-well Greiner assay plate.
2; Compounds; 23 nL; Kalypsis pin tool (Wako USA) equipped with a 1536-well pin head to transfer to the assay plates.
3; Incubation; 48 hours; 37C incubation.
4; Reagent;5uL; CellTiter Glo (Promega).
5; Detector; 425V; Luminescence; Viewlux PerkinElmer.
NOTES (numbers refer to Sequence numbers above)
1. The cell-based screening methods employed in this study were like those previously published. Briefly, the corresponding myeloma cell lines were screened in 1,536-well plates with 500 cells, 5-uL per well for inhibition of cell viability (assessed by measuring ATP levels with CellTiterGlo).
2. NCATS MIPE 4.0 library of approved and investigational drugs were added using the Kalypsis pin tool. Wells treated with DMSO only for 100% viability and media only for 0% viability were used as controls.
3. The assay plates were covered and incubated for 48 hours in a 37C, 5% CO2 incubator with controlled humidity.
4. After 48 hours, CellTilter-GloTM luminescent substrate mix (Promega) reagent was added to the assay plate and plates we incubated for 5 min at room temperature.
5. Signal was measured as median relative luminescence units on a ViewLux (PerkinElmer) multiplate reader.
[1] Heske CM, Davis MI, Baumgart JT, Wilson K, Gormally MV, Chen L, Zhang X, Ceribelli M, Duveau DY, Guha R, Ferrer M, Arnaldez FI, Ji J, Tran HL, Zhang Y, Mendoza A, Helman LJ, Thomas CJ. Matrix Screen Identifies Synergistic Combination of PARP Inhibitors and Nicotinamide Phosphoribosyltransferase (NAMPT) Inhibitors in Ewing Sarcoma. Clin Cancer Res. 2017 Dec 1;23(23):7301-7311. doi: 10.1158/1078-0432.CCR-17-1121. Epub 2017 Sep 12. PMID: 28899971; PMCID: PMC6636827.
For orientation: ATP-based viability assays read luminescence as a measure of living cells.
Consider `Cn1cc(-c2cnn3c(N)c(Br)c([C@H]4CCCNC4)nc23)cn1`, for which the Potency was 4.69 µM (active).
Regarding `Cc1cc(C(=O)NOCCO)c(Nc2ccc(I)cc2F)n(C)c1=O`, the “viability, % of control” value is 114% (inactive).
On to `C#CCC(Cc1cnc2nc(N)nc(N)c2n1)c1ccc(C(=O)N[C@@H](CCC(=O)O)C(=O)O)cc1` (stereo not given in full), for which the Potency is 0.0332 µM (active).
As to `O=c1[nH]c(=O)n([C@H]2C[C@@H](O)[C@@H](CO)O2)cc1C=CBr`, the “viability, % of control” value is 135% (inactive).
In the case of `Cn1cc(C2=C(c3c4n(c5ccccc35)CCC(CN)C4)C(=O)NC2=O)c2ccccc21` (stereo not given), the Potency was 10.5 µM (active).
With `C[C@H](NC(=O)[C@@H](O)c1cc(F)cc(F)c1)C(=O)N[C@@H]1C(=O)N(C)c2ccccc2-c2ccccc21`, the “viability, % of control” value was 104% (inactive).
On to `Cn1cc(-c2ccc3ncc(Cc4ccc5ncccc5c4)n3n2)cn1`, for which the “viability, % of control” value was 93.8% (inactive).
As for `CC1=C(C(=O)Nc2cc3cn[nH]c3cc2F)C(c2ccc(Cl)cc2F)N=C(c2ccnc(Cl)c2)N1` (stereo not given), the Potency was 23.5 µM (active).
The same measure, in the same setting: the result for `O=C(Nc1cc2cc[nH]c2cn1)c1ccccc1` reads 5.26 µM (active).
Take `C[C@@H]1[C@H](C)CC[C@]2(C(=O)O)CC[C@]3(C)C(=CC[C@@H]4[C@@]5(C)C[C@@H](O)[C@H](O)[C@@](C)(CO)[C@H]5CC[C@]43C)[C@@H]12`: the “viability, % of control” value was 116% (inactive).
On to `Nc1ncn([C@@H]2O[C@H](CO)[C@@H](O)[C@@H]2O)c(=O)n1`, for which the Potency is 16.6 µM (active).
On the same count and under the same terms, the same measure for `CCNC(=O)Nc1ccc(-c2nc3c(c(N4CCOC[C@H]4C)n2)CCN(C2COC2)C3)cc1`: 0.526 µM (active).
For `c1coc(CNc2ncnc3nc[nH]c23)c1`, the “viability, % of control” value was 136% (inactive).
On to `C#C[C@]1(O)CC[C@@H]2[C@@H]3CCC4=CC(=O)CC[C@@H]4[C@H]3CC[C@@]21CC`, for which the “viability, % of control” value was 112% (inactive).
For the compound `Cc1cnc(Nc2ccc(CN3CCOCC3)cc2)nc1Nc1cccc(S(=O)(=O)NC(C)(C)C)c1`, the Potency is 4.69 µM (active).
Still for that read-out and setting: the same measure for `COc1ccc(S(=O)(=O)Nc2cc(-c3c(O)ccc4ccccc34)c(O)c3ccccc23)cc1`: 3.72 µM (active); for `c1cc(N[C@@H]2CCNC2)nc(-c2cnc3ccc(-c4cn[nH]c4)cn23)c1`: 23.5 µM (active).
Same read-out and setting: the result for `CCS(=O)(=O)Nc1ccc2[nH]c(O)c(C(=Nc3ccc(CN4CCCCC4)cc3)c3ccccc3)c2c1` reads 0.132 µM (active); that for `COc1ccc(C=Cc2cc(OC)c(OC)c(OC)c2)cc1NC(=O)[C@H](N)CO`, 0.0118 µM (active).
On the same count and under the same terms, the result for `COc1cc(C(=O)NC2CCN(C)CC2)ccc1Nc1ncc2c(n1)N(C1CCCC1)CCC(=O)N2C(C)C` reads 14.8 µM (active).
For the compound `CC(=O)O[C@H]1C[C@@H]2CC[C@H]3[C@H]4C[C@H]([N+]5(C)CCCCC5)[C@@H](OC(C)=O)[C@@]4(C)CC[C@@H]3[C@@]2(C)C[C@H]1[N+]1(C)CCCCC1`, the “viability, % of control” value was 103% (inactive).
`COc1cc([C@@H]2c3cc4c(cc3[C@H](O)[C@H]3COC(=O)[C@@H]23)OCO4)cc(OC)c1OC`: the Potency is 0.0418 µM (active).
On the same count and under the same terms, the result for `NC(=O)Nc1sc(-c2ccc(F)cc2)cc1C(N)=O` reads 4.69 µM (active).
Take `C[C@@H]1CC[C@@]2(OC1)OC1CC3C4CC=C5CC(O)CCC5(C)C4CCC3(C)C1[C@@H]2C` (stereo not given in full): the “viability, % of control” value is 112% (inactive).
Same read-out and setting: the result for `C[C@@H](NCc1cc2ccccc2[nH]1)c1cccc2ccccc12` reads 127% (inactive).
In the case of `CCOC(=O)[C@H](CCc1ccccc1)N[C@@H](C)C(=O)N1[C@@H](C(=O)O)C[C@H]2CCC[C@@H]21`, the Potency is 5.9 µM (active).
On the same count and under the same terms, the result for `CCC(C(=O)O)C1CCC(C)C(C(C)C(O)C(C)C(=O)C(CC)C2OC3(C=CC(O)[C@@]4(CC[C@](C)(C5CC[C@@](O)(CC)C(C)O5)O4)O3)C(C)CC2C)O1` (stereo not given in full) reads 6.62 µM (active).
For the compound `CC(=O)OCC(=O)[C@@]12N=C(C)O[C@H]1C[C@H]1[C@@H]3CCC4=CC(=O)C=C[C@]4(C)[C@@H]3[C@@H](O)C[C@@]12C`, the “viability, % of control” value was 110% (inactive).
As for `Cn1cnc2c(F)c(Nc3ccc(Br)cc3F)c(C(=O)NOCCO)cc21`, the “viability, % of control” value is 102% (inactive).
Turning to `CCCNS(=O)(=O)Nc1ncnc(OCCOc2ncc(Br)cn2)c1-c1ccc(Br)cc1`, the “viability, % of control” value was 113% (inactive).
Take `COc1cc(N2CCC(C(N)=O)CC2)ccc1Nc1nc(N)c(Cl)c(Nc2ccccc2S(=O)(=O)C(C)C)n1`: the Potency is 0.833 µM (active).
For `O=C(O)C(=O)Nc1cccc(C2=NN=N[N]2)c1`, the “viability, % of control” value is 116% (inactive).
For the compound `CCN(CC)CCCCNc1ncc2c(n1)N(C)C(=O)N(c1c(Cl)c(OC)cc(OC)c1Cl)C2`, the Potency is 11.8 µM (active).
The same measure, in the same setting: the same measure for `COc1cc(OC)c(C=CS(=O)(=O)Cc2ccc(OC)c(NCC(=O)O)c2)c(OC)c1`: 0.132 µM (active); for `C=CCNc1c(O)cc2c(O)c1C[C@@H](C)C[C@H](OC)[C@@H](O)[C@@H](C)C=C(C)[C@H](OC(N)=O)[C@@H](OC)C=CC=C(C)C(=O)N2`: 0.935 µM (active).
Take `CC(C)N1[N]C(=C2C=c3cc(O)ccc3=N2)c2c(N)ncnc21`: the Potency was 1.32 µM (active).
In the case of `O=C1c2c(O)cccc2[C@@H]([C@@H]2O[C@H](CO)[C@@H](O)[C@H](O)[C@H]2O)c2cc(CO)cc(O)c21`, the “viability, % of control” value was 111% (inactive).
`CNC(=O)c1ccc(Nc2cc(Nc3ccccc3S(=O)(=O)C(C)C)c3cc[nH]c3n2)nc1`: the Potency was 1.32 µM (active).
Turning to `C[C@](Cc1c[nH]c2ccccc12)(NC(=O)OC1C2CC3CC(C2)CC1C3)C(=O)NC[C@H](NC(=O)CCC(=O)O)c1ccccc1` (stereo not given in full), the “viability, % of control” value was 124% (inactive).
As for `C[C@@]12C[C@@]3(O)O[C@@H](O1)[C@]1(COC(=O)c4ccccc4)[C@@H]3C[C@@]12O[C@@H]1O[C@H](CO)[C@@H](O)[C@H](O)[C@@H]1O`, the “viability, % of control” value is 127% (inactive).
